Rows were chosen to be rich in hits. Some 6% of all compounds tested hit in one or more screens of this group.
D1 potentiator: potentiators of human D1 dopamine receptor. AID 504651. HEK293 TREx D1 cells, calcium flux, dopamine EC20 potentiation. P21728. potentiation, % at 10 µM. 0.036% of 360,000 active; in the data active = potentiation above about 30%
Target sequence (P21728 whole entry, looked up): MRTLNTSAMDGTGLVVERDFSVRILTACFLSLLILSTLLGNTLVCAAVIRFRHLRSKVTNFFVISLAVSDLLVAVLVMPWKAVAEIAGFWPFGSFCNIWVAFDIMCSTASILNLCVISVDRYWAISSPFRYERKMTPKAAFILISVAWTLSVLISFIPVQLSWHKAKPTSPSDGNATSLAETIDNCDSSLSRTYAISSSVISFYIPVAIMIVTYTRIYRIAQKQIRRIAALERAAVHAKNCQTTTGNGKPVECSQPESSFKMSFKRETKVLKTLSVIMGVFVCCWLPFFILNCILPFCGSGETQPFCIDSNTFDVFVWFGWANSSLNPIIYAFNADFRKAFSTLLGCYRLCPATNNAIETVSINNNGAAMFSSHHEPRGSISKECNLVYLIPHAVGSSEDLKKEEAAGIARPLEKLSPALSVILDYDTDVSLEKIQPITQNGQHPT
DRD3 agonist: agonists of human D3 dopamine receptor | P35462 | D3R DiscoveRx beta-arrestin cells, luminescence, 90 min | max activation, % | 0.58% of 410,000 active; in the data active = max activation above about 30%
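Agonist mode: compounds and dopamine controls were applied to plated cells for 90 min at 37 degrees C after an overnight attachment at 1500 cells/well. Luminescent read-out followed 30 - 60 minutes at room temperature with DiscoveRx detection reagent.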
D1 agonist: human D1 receptor agonism | P21728 | HEK293 T-REx D1 cells, calcium flux, agonist mode | activation, % at 2 µM | 1% of 360,000 active | AID 504660; in the data active = activation above about 30%
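Tetracycline-induced HEK293 TREx D1 cells, force-coupled to calcium signalling, were dye-loaded with a no-wash calcium kit. Compound was pin-added after a 10 s baseline. Fluorescence was read kinetically at 1 cycle/s for 180 s, with calcium rises flagged as agonism.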
D3 antag: blocks the human D3 dopamine receptor | 2.5% of 360,000 active | AID 652054 | max response, negative = inhibition, % | D3R cells, DiscoveRx beta-arrestin luminescence, antagonist mode; hits give low values; in the data active = max response below about -50%
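Cells plated overnight at 1500 cells/well, then exposed to library compounds with dopamine controls for 90 minutes at 37 degrees C. DiscoveRx reagent added for 30–60 minutes at room temperature; luminescence read, quantitative HTS format.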
D1 antag: human D1 dopamine receptor antagonism | activity change, negative = inhibition, % at 10 µM | AID 504652 | HEK293 TREx D1 cells, calcium flux, dopamine EC80; hits give low values | P21728 | 3.2% of 360,000 active; in the data active = activity change below about -30%
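Tetracycline-induced HEK293 Trex D1 cells, force-coupled to calcium, dye-loaded; compounds added and read 180 s, then EC80 dopamine added and calcium flux tracked kinetically another 180 s.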
Hits are given with their value; i = inactive; ? = inconclusive; nt = no result given; ! = repeats disagree.

SMILES	D1 potentiator	DRD3 agonist	D1 agonist	D3 antag	D1 antag
O=C(Nc1ccc(F)cc1)c1cccnc1NCCc1ccccc1	i	i	i	i	-33
COc1ccc(N2CCN(C(=S)Nc3cccc(C)c3)CC2)cc1	i	i	i	i	-41
O=C(Nc1cccc([N+](=O)[O-])c1)c1ccc(-c2ccccc2)cc1	i	i	i	i	-59
CC(=O)N1CCc2cc(S(=O)(=O)N3c4ccccc4CC3C)ccc21 (centres undefined)	i	i	i	-51.5	i
COc1cccc(CNC(=O)CCC2CCCN(C(=O)CCC(F)(F)F)C2)c1 (centres undefined)	i	i	i	i	i
COc1ccc(/C=C/C(=O)Nc2sc3c(c2C(N)=O)CCC(C)C3)cc1OC (centres undefined)	i	37.2	i	nt	i
COc1ccc(OC)c(N2C(=O)CC(Cc3ccc(Cl)cc3)C2=O)c1 (centres undefined)	i	i	i	i	i
CN(Cc1ccco1)C(=O)c1cc2c(s1)-c1ccc(Cl)cc1S(=O)(=O)C2	i	i	i	i	i
CN1CCC(=C(c2ccccc2)c2ccc(Br)cc2)CC1	nt	i	nt	-99.0	nt
CCCN(C(=O)CCn1cnc2onc(-c3ccc(F)cc3)c2c1=O)c1ccccc1C	i	i	i	nt	i
Cc1ccc(Nc2nc(N)nc(COC(=O)C3=COCCO3)n2)cc1	i	i	i	i	i
Cc1nc2c([nH]c3ccc(Br)cc32)s1	i	i	i	-101	i
CCCCSc1nc(C)c(C(C)=O)cc1C#N	i	i	i	-52	i
O=C(CSc1nnc(CNC(=O)c2ccccc2)o1)c1ccc(Cl)cc1	i	i	i	i	-43.2
COc1ccc(/C=C/c2nc3ccccc3n2Cc2ccccc2OC)cc1	i	i	i	i	i
O=C(NCc1ccc(F)cc1)c1cc(C2CCCCN2S(=O)(=O)c2ccccc2)on1 (centres undefined)	nt	i	nt	i	nt
c1ccc2c(c1)ccn1c(Cc3ccsc3)c(C3CCCCC3)nc21	nt	i	nt	-83	nt
C[C@@H]1COC(=O)[C@H](Cc2ccc(F)cc2)C/C=C\C[C@@H](CC(=O)NCCO)C(=O)N1	nt	37	nt	i	nt
O=C(COc1ccc(Cl)cc1)N1CCN(C(=O)c2cccs2)CC1	i	i	i	i	-61
CC(NC(=O)c1ccccc1Cl)C(=O)Nc1ccc2c(c1)OCO2 (centres undefined)	i	i	i	i	-83.1
N#Cc1c(-c2ccccc2)nc(-c2ccccc2)[nH]c1=O	i	i	i	-58.0	i
CN1CCN(c2ccc(-c3cc(O)c4ncccc4c3)cc2)CC1	i	nt	i	nt	i
Cn1cc(CN(C(=O)Nc2ccc(Cl)c(Cl)c2)C2CCCCC2)c2ccccc21	i	i	i	nt	-47
CC1CCN(CC(=O)Nc2ccc(S(=O)(=O)N3CCC(C)CC3)cc2)CC1	i	i	i	i	i
CC/C(=N\NC(=O)c1cc(C2CC2)[nH]n1)c1ccccc1	i	i	i	i	i
SMILES	D1 potentiator	DRD3 agonist	D1 agonist	D3 antag	D1 antag
CCOC(=O)c1c(C)[nH]c(C)c1S(=O)(=O)N1CCCC(C(=O)Nc2ccc(F)cc2F)C1 (centres undefined)	i	i	i	nt	i
CCN1CCN(c2ncc(C(=O)Nc3c(F)cc(F)cc3Br)c3ccccc23)CC1	i	i	i	-62	i
O=C(NCCN1CCC(n2c(=O)[nH]c3ccccc32)CC1)c1ccc(F)cc1	nt	i	nt	-79	nt
CC[C@H]1OC(=O)C[C@@H](O)[C@H](C)[C@@H](O[C@@H]2O[C@H](C)[C@@H](O)[C@H](N(C)C)[C@H]2O)[C@@H](CCN2C[C@H](C)C[C@H](C)C2)C[C@@H](C)C(=O)/C=C/C(C)=C/[C@@H]1CO[C@@H]1O[C@H](C)[C@@H](O)[C@@H](OC)[C@H]1OC	nt	i	nt	nt	nt
CC1(C(=O)Nc2ccc3c(c2)OCCO3)CCN1C(=O)C1(c2ccc(Cl)cc2)CCC1 (centres undefined)	nt	73	nt	i	nt
CCc1nnc(NC(=O)CSc2ncnc3scc(-c4ccc(C)cc4)c23)s1	i	51	i	i	i
COC(=O)[C@@H](NC(=O)NC1CCN(Cc2ccccc2)CC1)C(C)C	i	i	i	-52.8	i
CCCCN(C(=O)C(C)(C)Oc1ccc(Cl)cc1)c1c(N)n(CCC)c(=O)[nH]c1=O	i	i	i	i	i
CN1CCN(CCC(=O)Nc2ccc(Br)cc2)CC1	i	i	i	i	i
O=C(CN1C(=O)COc2ccccc21)NCCCN1CCN(Cc2ccccc2)CC1	i	i	i	?	i
COc1ccccc1-n1cnc2cc(NCc3cccs3)ccc21	i	i	i	i	i
CCOc1ccc(/C=N/NC(=O)Cc2csc(Nc3cccc(C(F)(F)F)c3)n2)c(OCC)c1	i	i	i	i	-32.4
O=C(c1cc2cc(F)ccc2[nH]1)N1CCN(Cc2ccc3c(c2)OCO3)CC1	i	i	i	-86	i
CC(O)(c1ccc(F)c(F)c1)c1nc(-c2cccc(C(F)(F)F)c2)cs1 (centres undefined)	nt	i	nt	i	nt
CC(C)CCOc1cccc(OCC(=O)Nc2ccncc2)c1	i	i	i	?	-30.7
CCOC(=O)c1cccc(NC(=O)CCc2c(C)nc3cc(-c4ccc(Cl)cc4)nn3c2C)c1	i	i	i	nt	i
Cc1ccccc1OCCCCN1CCCCC1	i	i	i	i	i
Cc1oc(-c2ccccc2Cl)nc1CS(=O)CC(=O)N1CCN(c2cccc(C(F)(F)F)c2)CC1 (centres undefined)	i	i	i	nt	i
CCOc1ccc(-c2cc(C(=O)N/N=C/c3cccnc3)c3ccccc3n2)cc1	i	i	i	i	i
NC(=O)c1c(NC(=O)c2ccccc2)sc2c1CCN(Cc1ccccc1)C2	i	i	216	i	i
Cc1ccc(CNc2ncnc3c2cnn3-c2ccccc2)cc1	i	i	53.0	i	i
Fc1cccc(CNc2ncnc3ccc(-c4cccc(Cl)c4)cc23)c1	i	nt	i	nt	i
CCOC(=O)c1sc(NC(=O)/C=C/c2cnn(C)c2C)c(C(=O)OC(C)C)c1C	i	34.5	i	i	i
CCCCCC(=O)N/N=C/c1cc(Br)c(O)c(OC)c1	i	i	i	i	-39
CCCCn1c(N)c(NCC(C)C)c(=O)[nH]c1=O	i	i	i	i	-46
SMILES	D1 potentiator	DRD3 agonist	D1 agonist	D3 antag	D1 antag
CCN(C(=O)COC(=O)c1cc2ccccc2cc1OC)c1c(N)n(Cc2ccccc2)c(=O)[nH]c1=O	nt	i	nt	i	nt
O=C(NC1CC2CCC(C1)N2Cc1ccccc1)c1ccccc1Br (centres undefined)	i	i	i	-79	i
COc1cc(C2C(C#N)=C(N)Oc3cc(O)ccc32)cc2c1OCO2 (centres undefined)	i	i	i	i	i
CC1(C)COCN1S(=O)(=O)c1ccc(C(=O)Nc2nnc(-c3ccc(Cl)s3)o2)cc1	i	i	i	i	i
CCCCC(c1nc2ccccc2[nH]1)n1c(-c2ccccc2)nc2ccccc21 (centres undefined)	nt	i	nt	i	nt
Cc1nn(C(=O)c2cccc(F)c2)c(C)c1S(=O)(=O)N1CCOCC1	i	i	i	nt	i
O=C(O)C1C2C=CC(C2)C1C(=O)NC1CCS(=O)(=O)C1 (centres undefined)	i	i	i	-102	i
Cc1ccc(-n2ncc3c(NCc4ccccc4)ncnc32)cc1	i	i	i	i	i
